# Measurements: PubChem BioAssay (NCATS)
# Several values for one entry are separate records, joined by “and”; a condition that tells them apart may be missing. Equal entries are not always repeated. Records with an inconclusive call do not appear. Entries that show only a call come without a potency. Activity calls are given as the source filed them. Unless noted, calls follow the shape of the dose curve; as a rule, active = well fitted curve in the direction sought with a large enough effect; inconclusive = small, poorly fitted or top-dose-only effect, or another doubt; inactive = no such curve, though single readings can be large; an effect the other way counts as inactive or inconclusive.
# Columns and labels:
# [1] = biological target: Alpha-galactosidase A (Homo sapiens) (UniProt P06280); experiment: Counterscreen for Glucocerebrosidase Inhibitors: qHTS Assay for Human alpha-Galactosidase at pH 4.5 (AID 992)
# Alpha-galactosidase A (Homo sapiens), sequence (P06280 whole entry, looked up): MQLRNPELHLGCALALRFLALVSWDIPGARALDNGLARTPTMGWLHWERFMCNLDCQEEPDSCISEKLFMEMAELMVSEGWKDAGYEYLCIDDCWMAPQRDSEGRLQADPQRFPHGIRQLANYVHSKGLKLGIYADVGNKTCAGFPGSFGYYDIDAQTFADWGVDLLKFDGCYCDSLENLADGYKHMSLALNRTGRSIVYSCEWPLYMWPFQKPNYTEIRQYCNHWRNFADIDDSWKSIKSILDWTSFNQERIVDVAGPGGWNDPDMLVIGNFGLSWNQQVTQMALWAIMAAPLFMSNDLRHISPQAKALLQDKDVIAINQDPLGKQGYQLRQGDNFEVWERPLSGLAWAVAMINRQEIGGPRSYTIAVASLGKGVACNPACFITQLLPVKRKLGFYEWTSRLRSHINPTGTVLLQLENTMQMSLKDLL
# Summary of the method: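 Quantitative HTS: compounds tested from 0.7 nM up to 77 uM against 2 nM enzyme with 80 uM 4-MU alpha-D-galactopyranoside. The 20 min room-temperature reaction is stopped with 1M NaOH/1M glycine, pH 10.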
# [2] = biological target: alpha-glucosidase (Oryza sativa, rice) (UniProt Q653V4); experiment: Counterscreen for Glucocerebrosidase Inhibitors: qHTS Assay for Rice alpha-Glucosidase at pH 5.0 (AID 997)
# Summary of the method: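 Rice alpha-glucosidase (4 nM final) with 400 uM 4-methylumbelliferyl-alpha-D-glucopyranoside in citrate buffer pH 5.0, 20 min at room temperature, stopped at pH 10; fluorescence 365/440 nm, compounds 0.7 nM–77 uM, AC50 from Hill fits.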
# [3] = Validation of Assay for Modulators of Lamin A Splicing (AID 1459; active = well fitted curve in the direction sought with a large enough effect in the signal ratio; the % refers to the signal ratio;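 also: cells exposed to compound for two days before reading; ratio rise marks activators and ratio drop marks inhibitors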)
# Summary of the method: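 Splicing correction is reported by an EGFP-containing lamin A minigene in stably transfected S3 HeLa cells, while DsRed2 controls for viability and nonspecific signal. Cells are exposed to compounds for 48 hrs before the GFP over RFP ratio is taken.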
# [4] = qHTS Assay for Lipid Storage Modulators (AID 1519; calls by dose curve); details: Drosophila S3 cells, BODIPY lipid droplet/cell ratio, laser cytometry, cells loaded with oleic acid
# Summary of the method: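 Cells seeded at 5,000 per well were treated with compounds over a concentration series and loaded with oleic acid (400 uM, as added). Lipid droplet fluorescence (488 nm excitation, 500-530 nm channel) was read by laser-scanning cytometry and normalized to 20 uM Triacsin C.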
# [5] = Counterscreen for APE1 Inhibitors: Fluorescent Dye Displacement Validation Assay (AID 1707)
# Summary of the method: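 Compounds are scored by their ability to displace Thiazole Orange (250 nM) from a 50 nM TAMRA-tagged duplex bearing a tetrahydrofuran abasic site. Buffer is 50 mM Tris-HCl pH7.5, 50mM NaCl, 2 mM MgCl2, 0.01% Tween-20.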
# [6] = biological target: Endonuclease 4 (Escherichia coli (strain K12)) (UniProt P0A6C1); experiment: Counterscreen for APE1 Inhibitors: qHTS Validation Assay for Inhibitors of Endonuclease IV (AID 1708)
# Summary of the method: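 Concentration-response counterscreen run identically to the APE1 assay: 15 min room-temperature preincubation of 2 nM enzyme with compound, reaction started with 50 nM quenched abasic DNA, progress taken from kinetic fluorescence.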
# [7] = qHTS for differential inhibitors of proliferation of Plasmodium falciparum line 7G8 (AID 1815);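 also: parasite growth measured after three days of incubation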; also: potency is read from the fitted curve at half-maximal effect
# [8] = qHTS for differential inhibitors of proliferation of Plasmodium falciparum line GB4 (AID 1816); details: Potency: Plasmodium falciparum GB4 proliferation inhibition;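 also: parasite growth measured after 72 h incubation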; also: potency is read from the fitted curve at half-maximal effect
# [9] = qHTS for differential inhibitors of proliferation of Plasmodium falciparum line 3D7 (AID 1876); also: potency is read from the fitted curve at half-maximal effect
# [10] = qHTS for differential inhibitors of proliferation of Plasmodium falciparum line D10 (AID 1877);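 also: parasites grown with compound for 72 h before DNA staining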; also: potency is read from the fitted curve at half-maximal effect
# [11] = qHTS for differential inhibitors of proliferation of Plasmodium falciparum line Dd2 (AID 1882); details: Potency: Plasmodium falciparum Dd2 proliferation inhibition; also: nearly all actives have a fitted effect of over 65% in size; also: potency is read from the fitted curve at half-maximal effect
# Summary of the method: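 Dd2-infected erythrocytes (0.3% parasitemia, 2.5% hematocrit final) incubated with compound 72 h at 37 C, 5% CO2; lysed with saponin/Triton buffer containing SYBR Green I, incubated overnight in the dark, then read by fluorescence (485/535 nm). Normalized to 0.29 uM artemisinin and DMSO.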
# [12] = qHTS for differential inhibitors of proliferation of Plasmodium falciparum line HB3 (AID 1886); details: Potency: Plasmodium falciparum HB3 proliferation inhibition;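 also: parasites grown with compound for 72 h before SYBR Green readout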; also: potency is read from the fitted curve at half-maximal effect
# [13] = biological target: DNA repair nuclease/redox regulator APEX1 (Homo sapiens) (UniProt P27695); experiment: qHTS Validation Assay for Inhibitors of the Human Apurinic/apyrimidinic Endonuclease 1 (APE1) (AID 1705;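 also: TAMRA fluorescence gain over two minutes as APE1 cuts a quenched THF abasic duplex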)
# DNA repair nuclease/redox regulator APEX1 (Homo sapiens), sequence (P27695 whole entry, looked up): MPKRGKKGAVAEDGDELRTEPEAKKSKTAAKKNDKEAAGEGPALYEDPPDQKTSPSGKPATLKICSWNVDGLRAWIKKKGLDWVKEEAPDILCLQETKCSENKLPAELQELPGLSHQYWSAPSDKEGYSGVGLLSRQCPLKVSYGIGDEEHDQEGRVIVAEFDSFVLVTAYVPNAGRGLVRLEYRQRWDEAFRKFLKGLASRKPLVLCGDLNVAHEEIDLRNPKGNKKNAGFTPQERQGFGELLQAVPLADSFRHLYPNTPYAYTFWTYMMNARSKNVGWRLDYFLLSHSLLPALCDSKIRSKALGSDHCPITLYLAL
# Summary of the method: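 Endonuclease activity of human APE1 is followed as dequenching when the enzyme incises a tetrahydrofuran abasic site in a short duplex labelled 5'-TAMRA/3'-BHQ-2 (50 nM final), after 15 min enzyme–compound preincubation at room temperature.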
# [14] = qHTS for differential inhibitors of proliferation of Plasmodium falciparum line W2 (AID 1883); details: Potency: Plasmodium falciparum W2 proliferation inhibition;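 also: parasites grown with compound for 72 h before lysis and staining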; also: potency is read from the fitted curve at half-maximal effect
# [15] = qHTS Assay for Modulators of Human Peripheral Myelin Protein 22 (PMP22) Expression/Activity (AID 1967; active = well fitted curve in the direction sought with a large enough effect in the signal ratio; the % refers to the signal ratio)
# Summary of the method: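 Quantitative HTS in a mouse Schwann cell line expressing dual click beetle luciferases: Pmp22 promoter (green) and control EF-alpha promoter (red). After 24h treatment, corrected green/red signal ratio gave %Activity relative to untreated cells.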
# [16] = measured here: cell count channel max response
# [17] = measured here: lipid channel max response
compound,measurement,setting,value
CC(C)COC(=O)OCN1C(=O)CN(CCN2CC(=O)N(COC(=O)OCC(C)C)C(=O)C2)CC1=O,outcome,[1],inactive
same,outcome,[2],inactive
same,outcome,[3],inactive
same,"activity change, negative = inhibition",[4]; at 57.5 µM (top of the series),1.23% (inactive)
same,max response,[4]; [16],3.57%
same,max response,[4]; [17],4.19%
same,outcome,[5],inactive
same,outcome,[6],inactive
same,Potency,[7],inactive
same,Potency,[8],inactive
same,Potency,[9],inactive
same,Potency,[10],inactive
same,Potency,[11],inactive
same,Potency,[12],inactive
O=C(O)c1cc2cc(Cc3cccnc3)ccc2o1,outcome,[1],inactive
same,outcome,[2],inactive
same,outcome,[3],inactive
same,"activity change, negative = inhibition",[4]; at 57.5 µM (top of the series),4.53% (inactive)
same,max response,[4]; [16],9.59%
same,max response,[4]; [17],18.2%
same,Potency,[13],inactive
same,outcome,[5],inactive
same,outcome,[6],inactive
same,Potency,[7],inactive
same,Potency,[8],inactive
same,Potency,[9],inactive
same,Potency,[10],inactive
same,Potency,[11],inactive
same,Potency,[14],inactive
same,Potency,[12],inactive
same,outcome,[15],inactive
O=C(COc1ccc(Cl)cc1)N1CCN(Cc2ccc3c(c2)OCO3)CC1,"activity change, negative = inhibition",[4]; at 25.7 µM (top of the series),1.24% (inactive)
same,max response,[4]; [16],-6.27%
same,max response,[4]; [17],-4.72%
CC1(C)CCC(NC(=O)[C@@H](N)CCC(=O)O)CC1,outcome,[3],inactive
same,Potency,[13],inactive
same,outcome,[5],inactive
same,outcome,[6],inactive
same,Potency,[7],inactive
same,Potency,[8],inactive
same,Potency,[9],inactive
same,Potency,[10],inactive
same,Potency,[11],inactive
same,Potency,[14],inactive
same,Potency,[12],inactive
same,outcome,[15],inactive
CCCCC1=NC2(CCCC2)C(=O)N1Cc1ccc(-c2ccccc2-c2nn[nH]n2)cc1,"activity change, negative = inhibition",[4]; at 57.5 µM (top of the series),-6.83% (inactive)
same,max response,[4]; [16],15.4%
same,max response,[4]; [17],9.2%
C1CCc2nnnn2CC1,outcome,[1],inactive
same,outcome,[2],inactive
same,outcome,[3],inactive
same,Potency,[13],inactive
same,outcome,[5],inactive
same,outcome,[6],inactive
same,Potency,[7],inactive
same,Potency,[8],inactive
same,Potency,[9],inactive
same,Potency,[10],inactive
same,Potency,[11],inactive
same,Potency,[14],inactive
same,Potency,[12],inactive
same,outcome,[15],inactive
Oc1c(I)cc(I)c2cccnc12,"activity change, negative = inhibition",[4]; at 57.5 µM (top of the series),-2.05% (inactive)
same,max response,[4]; [16],9.29%
same,max response,[4]; [17],10.6%
OCc1ccccc1O,"activity change, negative = inhibition",[4]; at 57.5 µM (top of the series),1.86% (inactive)
same,max response,[4]; [16],-8.44%
same,max response,[4]; [17],0.187%
C/C=C(/C(=C/C)c1ccc(O)cc1)c1ccc(O)cc1,"activity change, negative = inhibition",[4]; at 57.5 µM (top of the series),15.3% (inactive)
same,max response,[4]; [16],6.35%
same,max response,[4]; [17],27.9%
CCC(NC(C)C)C(O)c1ccc(O)c(O)c1 (centres undefined),outcome,[3],inactive
same,"activity change, negative = inhibition",[4]; at 57.5 µM (top of the series),1.71% (inactive)
same,max response,[4]; [16],7.27%
same,max response,[4]; [17],6.31%
same,Potency,[13],inactive
same,outcome,[5],inactive
same,outcome,[6],inactive
same,Potency,[7],11.2 µM (active)
same,Potency,[8],12.6 µM (active)
same,Potency,[9],12.6 µM (active)
same,Potency,[10],12.6 µM (active)
same,Potency,[11],7.08 µM (active)
same,Potency,[14],8.91 µM (active)
same,Potency,[12],8.91 µM (active)
same,outcome,[15],inactive
CC(CCc1ccccc1)NCC(O)c1ccc(O)c(C(N)=O)c1 (centres undefined),outcome,[3],inactive
same,"activity change, negative = inhibition",[4]; at 57.5 µM (top of the series),1.59% (inactive) and 2.63% (inactive)
same,max response,[4]; [16],0.538% and 18.3%
same,max response,[4]; [17],3.22% and 11.8%
same,Potency,[13],inactive
same,outcome,[5],inactive
same,outcome,[6],inactive
same,Potency,[7],7.94 µM (active)
same,Potency,[8],10 µM (active)
same,Potency,[9],10 µM (active)
same,Potency,[10],12.6 µM (active)
same,Potency,[14],8.91 µM (active)
same,Potency,[12],12.6 µM (active)
same,outcome,[15],inactive
CCCCCCCCCCCCCCCCOP(=O)([O-])OCC[N+](C)(C)C,"activity change, negative = inhibition",[4]; at 57.5 µM (top of the series),6.36% (inactive)
same,max response,[4]; [16],14.5%
same,max response,[4]; [17],23.7%
N[C@@H](Cc1cnc[nH]1)C(=O)O,outcome,[1],inactive
same,outcome,[2],inactive
same,outcome,[3],inactive
same,"activity change, negative = inhibition",[4]; at 57.5 µM (top of the series),2.39% (inactive)
same,max response,[4]; [16],-24.8%
same,max response,[4]; [17],-24.4%
same,Potency,[13],inactive
same,outcome,[5],inactive
same,outcome,[6],inactive
same,Potency,[7],inactive
same,Potency,[8],inactive
same,Potency,[9],inactive
same,Potency,[10],inactive
same,Potency,[11],inactive
same,Potency,[14],inactive
same,Potency,[12],inactive
same,outcome,[15],inactive
Cc1c(C(N)=O)cc([N+](=O)[O-])cc1[N+](=O)[O-],"activity change, negative = inhibition",[4]; at 57.5 µM (top of the series),9.82% (inactive)
same,max response,[4]; [16],12.8%
same,max response,[4]; [17],29.3%
COC(=O)[C@H]1[C@H]2C[C@H]3c4[nH]c5ccccc5c4CCN3C[C@H]2CC[C@@H]1O,outcome,[3],inactive
same,Potency,[13],inactive
same,outcome,[5],inactive
same,outcome,[6],inactive
same,Potency,[9],inactive
same,Potency,[10],inactive
same,Potency,[11],inactive
same,Potency,[12],inactive
CC[N+](CC)(CCNC(=O)C(=O)NCC[N+](CC)(CC)Cc1ccccc1Cl)Cc1ccccc1Cl,"activity change, negative = inhibition",[4]; at 57.5 µM (top of the series),1.97% (inactive)
same,max response,[4]; [16],-14%
same,max response,[4]; [17],-12.6%
CCCCc1nc(Cl)c(CO)n1Cc1ccc(-c2ccccc2-c2nn[nH]n2)cc1,"activity change, negative = inhibition",[4]; at 57.5 µM (top of the series),9.33% (inactive)
same,max response,[4]; [16],13.8%
same,max response,[4]; [17],25.7%
CN(C)CCCOc1nn(Cc2ccccc2)c2ccccc12,"activity change, negative = inhibition",[4]; at 25.7 µM (top of the series),-3.69% (inactive)
same,max response,[4]; [16],1.49%
same,max response,[4]; [17],-2.83%
CO/N=C1\CN(c2nc3c(cc2F)c(=O)c(C(=O)O)cn3C2CC2)CC1CN (centres undefined),"activity change, negative = inhibition",[4]; at 57.5 µM (top of the series),8.95% (inactive)
same,max response,[4]; [16],11%
same,max response,[4]; [17],24%
